# The supplement of paper PMC3334620
# In all, about 33,000 sequences were measured (“E-score (-0.5 to 0.5)”: median about -0.017, highest 2% from about 0.3 on). The sample holds the highest values, similar sequences and a random draw of the others, so the mix is not that of the screen.
# Target: T1, Sut1 (UniProt P53032)
# T1 sequence: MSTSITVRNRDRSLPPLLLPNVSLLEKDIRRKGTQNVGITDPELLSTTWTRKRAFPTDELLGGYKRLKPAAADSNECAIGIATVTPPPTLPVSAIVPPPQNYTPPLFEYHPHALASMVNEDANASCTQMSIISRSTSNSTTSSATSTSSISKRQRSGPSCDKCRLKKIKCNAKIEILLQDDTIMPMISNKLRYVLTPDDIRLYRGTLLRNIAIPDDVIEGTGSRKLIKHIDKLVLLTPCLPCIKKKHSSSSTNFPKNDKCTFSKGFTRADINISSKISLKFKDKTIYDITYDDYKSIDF
# Assay: PBM E-score (8-mer binding enrichment) (E-score (-0.5 to 0.5)); higher = stronger / more preferred TF binding
# Conditions: protein concentration: 200 nM; construct: GST-full length
# Protocol: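 Universal 'all 10-mer' protein binding microarrays (Agilent AMADID 015681) probed with GST-tagged S. cerevisiae TFs (full-length or DBD) made by in vitro transcription/translation (PURExpress), about 100-200 nM. Bound TF was detected with fluorescent anti-GST. Each ungapped 8-mer (which stands for itself and its reverse complement) is scored by the PBM enrichment score (E-score), a modified Wilcoxon-Mann-Whitney statistic from -0.5 to +0.5, computed with the Universal PBM Analysis Suite. Scale: above 0.35 generally sequence-specific binding.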
row,Sequence,PBM E-score
1,GTGGGGAA,0.0142
2,CGGTACTC,-0.0748
3,AAATGATT,0.311
4,AGCAATTG,0.175
5,AGGATCGG,-0.00265
6,GAATCGCA,-0.0351
7,GAGTTATA,0.2
8,ACGTCGAT,0.0428
9,CGCCGTTA,-0.0973
10,ATGGAGTG,-0.0878
11,CAAAATTG,0.0231
12,ACATCGCC,-0.112
13,ATACTCCC,0.108
14,GGGAATTA,0.143
15,CTTCCGTA,0.181
16,CTTCGGTA,0.0563
17,CCGTTGGA,0.0326
18,TAATGATA,0.317
19,ATTATTTC,0.306
20,GAACAGTC,0.0217
21,ACAAGTCA,-0.118
22,CATATTGG,0.112

row,Sequence,PBM E-score
1,ACTACTCT,-0.0164
2,GATAACAA,0.205
3,CTAAATAG,0.0251
4,AGCTATGC,-0.227
5,AGTCCGGG,0.485
6,AATCCATA,0.108
7,ATTGTATA,0.311
8,ATCCGTTC,0.147
9,CGAACTCG,-0.0661
10,ATTTATCC,0.33
11,ATAAGTTC,0.261
12,CCTTCGGC,-0.233
13,ATATAAAG,0.177
14,ACGGAGCC,0.219
15,AATTTTAT,0.317
16,ATCCGCGA,-0.0287
17,AATACAAG,0.123
18,AATATAGT,0.244
19,ATGCTAGA,0.0093
20,AGTGGCAT,-0.231
21,ACCAAAGG,-0.0819
22,ACTCAATG,0.104

row,Sequence,PBM E-score
1,CTTCGGAC,0.405
2,AAAATGAA,0.0412
3,AGTCCGTC,0.424
4,ATGCCGGA,0.325
5,CCCAAAAG,-0.0557
6,ACAGTCTC,-0.112
7,ATCTATAG,0.11
8,CTCTCCGA,0.257
9,ATGTAATG,0.23
10,CGGAATTC,0.323
11,GCGGACCA,0.175
12,CAGTATTA,0.0764
13,CAGGTGAC,-0.157
14,CGGAGCGA,0.325
15,TATACGCA,0.0114
16,GCCGTTAA,0.092
17,GGCTGACC,-0.205
18,TATTCCGA,0.321
19,ATATAACG,0.299
20,AGTACTCC,0.325
21,CTCAGCTA,-0.13
22,CGAAGTCA,-0.081

row,Sequence,PBM E-score
1,GATTTGAA,0.142
2,AGTTTTTA,0.175
3,GTGGCAGA,-0.253
4,GGAGTTAA,0.337
5,TAGTCGGA,0.317
6,CAGTTGCA,-0.0927
7,ATACGCTG,0.025
8,ATCGGACA,0.257
9,GGAGAGCA,-0.125
10,AAATAAAA,0.234
11,GGATCAGA,-0.0639
12,GACTCCGA,0.486
13,CGGAGTCC,0.486
14,ATATTTAC,0.282
15,GAAAGTCA,0.049
16,ACAACTCT,0.0085
17,GGACGTAA,-0.136
18,GTGCTACA,-0.0297
19,TGAGTAAA,0.0705
20,AAGGGGGA,-0.0309
21,GTCCGGTA,0.373
22,GTACGTCA,-0.0804
